Structures can show the parent of a compound that is named as a salt. A number with no mark means an inactive call.

For the test, the system named is NCI-H1688. The test is described as follows: inhibition of cell viability relative to untreated control (fraction); higher = stronger growth inhibition, active = 0.5 or more. Particulars: 30 µM; 24 h. The protocol: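 Natural product library (TargetMol, 640 compounds) screened on NCI-H1688 SCLC cells at 30 µM for 24 h; viability by CCK-8 absorbance at 450 nm, normalised to untreated control and expressed as inhibition rate (fraction). Compounds with >50% reduction in viability were selected as hits.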
As to `CC(=O)O[C@H]1CC[C@H]2[C@@H]3CCC4=CC(=O)CCC4=C3C=C[C@]12C` [Trenbolone acetate], the “inhibition of cell viability” value was -0.43.
Then `O=C1CCC[C@@H]2[C@H]3CCCN4CCC[C@@H](CN12)[C@@H]34` [(+)-Matrine], with 0.176; and `CCCCCCCCC(=O)NCc1ccc(O)c(OC)c1` [Nonivamide], with -0.0291; and `COc1cc2c3c(c1OC)-c1ccccc1C[C@H]3N(C)CC2` [Nuciferine], with 0.173.
The value for `c1cc2c(cc1[C@H]1OC[C@H]3[C@@H]1CO[C@@H]3c1ccc3c(c1)OCO3)OCO2` [Sesamin] was -0.0637; that for `COC1=C[C@@H]2[C@@H]3Cc4ccc(OC)c(O)c4[C@]2(CCN3C)CC1=O` [Sinomenine hydrochloride] was -0.0195.
As to `COC1=C[C@@H]2[C@@H]3Cc4ccc(OC)c(O)c4[C@]2(CCN3C)CC1=O` [Sinomenine], the “inhibition of cell viability” value was -0.13.
As for `NCCc1c[nH]c2ccccc12` [Tryptamine], the “inhibition of cell viability” value was -0.188.
Turning to `C[C@@H]1C[C@@H]([C@H](O)CC2CC(=O)NC(=O)C2)C(=O)[C@@H](C)C1` [Actidione], the “inhibition of cell viability” value was 0.943 (active).
`O=C1C[C@@H]2OCC=C3CN4CC[C@]56c7ccccc7N1[C@H]5[C@H]2[C@H]3C[C@H]46` [Strychnine]: the “inhibition of cell viability” value is -0.0859.
On to `CC(=O)OCC1=C(C(=O)O)N2C(=O)[C@@H](N)[C@H]2SC1` [7-Aminocephalosporanic acid], for which the “inhibition of cell viability” value is 0.00874.
Then `CC(C)[C@]12O[C@H]1[C@@H]1O[C@]13[C@]1(O[C@H]1C[C@H]1C4=C(CC[C@@]13C)C(=O)OC4)[C@@H]2O` [Triptolide (PG490)], with 0.948 (active).
Then `CN(C)CCc1ccc(O)cc1` [Hordenine], with 0.0129; and `CCC1=C[C@H]2CN3CCc4c([nH]c5ccccc45)[C@](C(=O)OC)(C2)[C@H]13` [Catharanthine], with 0.0372.
The value for `O=C1C[C@@H]2OCC=C3CN4CC[C@]56c7ccccc7N1[C@H]5[C@H]2[C@H]3C[C@H]46` [Strychnine Sulfate] was -0.193.
Turning to `CNC1CC(N)C(O)C(OC2OC(CO)C(O)C3OC4(OC(C(N)CO)C(O)C(O)C4O)OC23)C1O` (stereo not given) [Hygromycin B], the “inhibition of cell viability” value is 0.829 (active).
Regarding `C[C@@H]1[C@H](O)[C@@H](C)/C=C/C=C/CC/C=C/C=C/C=C/C=C/[C@H](O[C@H]2O[C@@H](C)[C@H](O)[C@@H](N)[C@H]2O)C[C@@H]2O[C@](O)(C[C@@H](O)[C@H](O)CC[C@@H](O)C[C@@H](O)C[C@@H](O)CC(=O)O[C@H]1C)C[C@H](O)[C@H]2C(=O)O` [Nystatin (Fungicidin)], the “inhibition of cell viability” value was 0.267.
Consider `COc1cccc(C=O)c1OC` [o-Veratraldehyde], for which the “inhibition of cell viability” value is -0.267.
Then `C[C@H]1O[C@H](O[C@H]2[C@H](O)[C@@H](O)[C@@H](O)[C@H](O)[C@@H]2O)[C@@H](N)C[C@@H]1NC(=N)C(=O)O` [Kasugamycin hydrochloride], with 0.294; and `CC[C@@]1([C@@H]2O[C@@H]([C@H]3O[C@@](O)(CO)[C@H](C)C[C@@H]3C)C[C@@H]2C)CC[C@H]([C@]2(C)CC[C@]3(C[C@H](O)[C@@H](C)[C@@H]([C@@H](C)[C@@H](OC)[C@H](C)C(=O)O)O3)O2)O1` [Monensin sodium salt], with 0.761 (active).
Take `CN1[C@@H]2CC[C@H]1C[C@@H](OC(=O)[C@H](CO)c1ccccc1)C2` [L-Hyoscyamine]: the “inhibition of cell viability” value was 0.305.
Then `NCCc1c[nH]c2ccc(O)cc12` [Serotonin hydrochloride], with 0.104.
In the case of `C#C[C@]1(O)CC[C@H]2[C@@H]3CCC4=CC(=O)CC[C@]4(C)[C@H]3CC[C@@]21C` [Ethisterone], the “inhibition of cell viability” value was 0.178.
The value for `CCC1(O)C(=O)OCc2c1cc1n(c2=O)Cc2cc3ccccc3nc2-1` (single isomer, unassigned; (+)) [(+)-Camptothecin] was 0.979 (active); that for `C[C@@]12C(=O)OC(=O)[C@]1(C)[C@H]1CC[C@@H]2O1` [Cantharidin] was 0.983 (active); that for `COc1cc2c(c(OC)c1OC)-c1ccc(OC)c(=O)cc1[C@@H](NC(C)=O)CC2` [Colchicine] was 0.84 (active).
The value for `CC1=C(O)C(=O)C=C2C1=CC=C1[C@@]2(C)CC[C@@]2(C)[C@@H]3C[C@](C)(C(=O)O)CC[C@]3(C)CC[C@]12C` [Celastrol] was 1 (active).
`C=C[C@H]1CN2CC[C@H]1C[C@@H]2[C@@H](O)c1ccnc2ccccc12` [Cinchonine]: the “inhibition of cell viability” value was -0.188.
Consider `CC(=O)OC12COC1CC(O)C1(C)C(=O)C(O)C3=C(C)C(O)CC(O)(C(OC(=O)c4ccccc4)C21)C3(C)C` (stereo not given) [10-Deacetylbaccatin III], for which the “inhibition of cell viability” value was 0.454.
Then `CC(=O)[C@]1(O)CC[C@@]2(O)[C@]1(C)[C@H](OC(=O)/C=C(\C)C(C)C)C[C@@H]1[C@@]3(C)CC[C@H](O)CC3=CC[C@]12O` [Caudatin], with 0.161.
In the case of `C/C=C(\C)C(=O)N[C@@H](c1ccccc1)[C@@H](O)C(=O)O[C@H]1C[C@@]2(O)[C@@H](OC(=O)c3ccccc3)[C@@H]3[C@]4(OC(C)=O)CO[C@@H]4C[C@H](O)[C@@]3(C)C(=O)[C@H](OC(C)=O)C(=C1C)C2(C)C` [Cephalomannine], the “inhibition of cell viability” value was 0.721 (active).
The value for `COc1cc2c(cc1OC)C13CCN4CC5=CCOC6CC(=O)N2C1C6C5CC43` (stereo not given) [Brucin] was -0.145; that for `CCC1=C[C@@H]2CN3CCc4c([nH]c5ccccc45)[C@@](C(=O)OC)(C2)[C@@H]13` [Catharanthine tartrate] was -0.101; that for `CC(=O)O[C@H]1[C@H]2[C@@H](OC(=O)Cc3ccccc3)[C@@H](C)C[C@]2(OC(C)=O)C(=O)/C(C)=C/[C@@H]2[C@H](CC[C@@]13CO3)C2(C)C` [Euphorbiasteroid] was 0.499.
Turning to `COC1=C[C@]23CCCN2CCc2cc4c(cc2[C@@H]3[C@@H]1O)OCO4` [Cephalotaxine], the “inhibition of cell viability” value is 0.394.
In the case of `CN1[C@@H]2CC[C@H]1C[C@@H](OC(=O)C(CO)c1ccccc1)C2` (stereo not given in full) [Atropine], the “inhibition of cell viability” value is -0.146.
Then `Cc1c([C@H](C)[C@@H]2NC[C@@H](C)C[C@H]2O)ccc2c1C[C@H]1[C@H]2CC=C2C[C@@H](O)CC[C@@]21C` [Veratramine], with 0.262; and `C=C(C)[C@H]1Cc2c(ccc3c2O[C@@H]2COc4cc(OC)c(OC)cc4[C@@H]2C3=O)O1` [Rotenone], with 0.823 (active).
Then `COC(=O)C1=CCCN(C)C1` [Arecoline HBr], with 0.105; and `COc1ccc(CC2NCCc3cc(OC)c(OC)cc32)cc1OC` (stereo not given) [Tetrahydropapaverine hydrochloride], with 0.125.

The values above are taken from the supplement of paper PMC11634586.
